Source: PubChem BioAssay
In the library only some 1.4% were active in any assay of this set; here they are far more common.
LANA-H2B inh = blocks KSHV LANA binding to histone H2A/H2B; inhibition, % (test concentration not listed); Q9QR71; cell-free LANA-H2A/H2B peptide, fluorescence polarization; 320,000 tested, 0.6% active; in the data active means inhibition mostly above about 10%, no sharp cut-off; inactive means mostly below about 6.7%
HDAC3 inh = human HDAC3 inhibition; inhibition, % at 8.3 µM; O15379; 320,000 tested, 0.15% active; recombinant HDAC3, fluorogenic peptide/trypsin coupled, fluorescence; in the data active means inhibition above about 26%, passing the limit was not always enough
APOBEC3A inh = inhibitors of human APOBEC3A DNA deaminase; P31941; recombinant A3A, FAM/TAMRA ssDNA deamination fluorescence; inhibition, % at 20 µM; 330,000 tested, 0.41% active;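 active means at least 40% inhibition at 20 µM here, with at most 30% in a related deaminase screen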;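 further: plate controls were A3A with DMSO for no effect and wells lacking A3A enzyme for full effect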
A3G deaminase = inhibitors of human APOBEC3G DNA deaminase | AID 493012 | Q9HC16 | 330,000 tested, 0.28% active | recombinant A3G, ssDNA deamination FAM/TAMRA fluorescence | inhibition, % at 20 µM;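 active means inhibition of at least 40% at 20 µM, with no more than 30% in the related APOBEC3A deaminase screen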;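 further: plate controls were DMSO wells with A3G for no effect and wells lacking A3G enzyme for full effect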
Target sequence (Q9HC16 whole entry, looked up): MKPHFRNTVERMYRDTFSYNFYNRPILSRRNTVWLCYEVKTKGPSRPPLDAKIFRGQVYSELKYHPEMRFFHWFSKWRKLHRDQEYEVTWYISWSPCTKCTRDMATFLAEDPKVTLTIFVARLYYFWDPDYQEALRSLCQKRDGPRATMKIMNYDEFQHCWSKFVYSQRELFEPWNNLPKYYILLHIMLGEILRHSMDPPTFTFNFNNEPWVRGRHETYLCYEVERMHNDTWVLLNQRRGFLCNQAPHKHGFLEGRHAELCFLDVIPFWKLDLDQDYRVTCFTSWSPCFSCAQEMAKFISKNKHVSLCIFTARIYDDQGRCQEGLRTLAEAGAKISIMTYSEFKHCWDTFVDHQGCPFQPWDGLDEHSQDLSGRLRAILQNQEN
An asterisk follows results filed as active; . = not tested or not shown; ! = not active in a repeat.

SMILES	LANA-H2B inh	HDAC3 inh	APOBEC3A inh	A3G deaminase
CCCCC(CC)COC(=O)C(C#N)=C(c1ccccc1)c1ccccc1 (stereo not given)	15*	-1	-1	-8
C/C(=N\NC(=O)CSc1nc(C)cc(C)n1)c1cccs1	25*	-2	-1	-4
CCC[C@@H](O)c1cc2cc(OC)c(OC)cc2c(=O)o1	0	-9	2	-5
COc1ccccc1Oc1c(C)oc2cc(OC(=O)c3ccco3)ccc2c1=O	3	0	2	2
CC(C)Oc1ccc(C(=O)Nc2cc(S(=O)(=O)N3CCOCC3)ccc2N2CCOCC2)cc1	.	.	-3	-10
COc1ccc(Cl)cc1S(=O)(=O)N1CCC(C(=O)NCC2CCCO2)CC1 (stereo not given)	-4	4	0	-4
NC(=O)c1ccc(NC(=O)COC(=O)c2ccc(Cl)nc2)cc1	12*	2	-1	-1
COc1ccc(N(C)C(=O)c2cc3c(s2)-c2ccccc2OC3)c(OC)c1	18*	5	1	-5
CC1CCN(C2(O)C(=O)Nc3ccc([N+](=O)[O-])cc32)CC1 (stereo not given)	2	1	-4	-5
COc1ccc(-c2sc3ccccc3c2/C=C/c2ccncc2)cc1	3	2	1	-3
O=C(Cc1ccccc1)Nn1c(-c2ccccc2)nc2ccccc2c1=O	-1	2	0	3
O=C(NNC(=S)NCc1ccco1)c1ccc(Cl)s1	-8	-5	0	-2
COc1ccc(CCNC(=O)c2cccn2C)cc1	30*	-9	-5	4
CCc1noc(C)c1C(=O)NNC(=O)c1ccccc1Cl	-2	0	9	1
COc1ccc(C(C)=O)cc1COC(=O)c1cnc(Cl)c(Cl)c1	1	0	-6	-5
CN(C(=O)c1cccc(NC(=O)C2CCN(C(=O)OC(C)(C)C)CC2)c1)C1CCCCC1	1	2	-1	-2
CCn1c(=O)c(C(=O)NNC(=O)c2ccccc2Br)c(O)c2ccccc21	27*	-1	1	-5
O=C(CCS(=O)(=O)c1ccccc1)NCc1ccccc1	37*	2	2	4
CC[C@]12c3[nH]c4cc(CCC(=O)N(C)C)ccc4c3CCN1C(=O)[C@@H](CC(=O)NCCc1ccccn1)C[C@@H]2C(=O)N1CCN(C(=O)C2CC2)CC1	.	.	5	5
CC(C)C[C@H](NC(=O)N1CCn2c1nc1ccccc12)C(=O)NCc1ccc2c(c1)OCO2	3	6	1	1
COc1cc(/C=N/n2c(-c3cc(C)[nH]n3)n[nH]c2=S)cc(OC)c1O	0	-1	-1	38
c1ccc(-n2cc(CN3CCCC(CN4CCCC4)C3)c(-c3ccc4c(c3)OCO4)n2)cc1 (stereo not given)	21*	1	-1	-7
Cc1ccc(C(=O)O/N=C(\c2ccccc2)c2ccncc2)cc1	6	36*	1	0
CCn1c(=N)c(C(=O)NC)cc2c(=O)n3cccc(C)c3nc21	17*	.	.	.
O=C(O)CCc1ccc(-c2ccc(F)cc2)n1CC1CCCO1 (stereo not given)	37*	-16	0	-5
SMILES	LANA-H2B inh	HDAC3 inh	APOBEC3A inh	A3G deaminase
COC(=O)CSc1nnc(CCc2ccccc2)n1C	11*	-1	-3	-1
CCOC(=O)c1c(NC(=O)C2CCCO2)sc(C(N)=O)c1C (stereo not given)	-2	-2	3	0
COc1ccc(NC(=O)CN2C(=O)NC3(CCCCC3C)C2=O)cc1S(=O)(=O)N1CCOCC1 (stereo not given)	1	1	-2	-6
O=C(NCCN1CCOCC1)C(=O)c1c[nH]c2ccccc12	2	15	-1	-15
Cc1ccc(N(CC(=O)NCc2ccc(F)cc2)S(=O)(=O)c2cccs2)cc1	-6	6	0	-2
Cc1ccc(S(=O)(=O)/N=C(/Nc2c(C)cccc2C)c2ccccc2)cc1	-4	-1	1	-3
CCCCc1ccc(Nc2nc(N3CCOCC3)nc(N3CCOCC3)n2)cc1	21*	-2	-2	3
Cc1ccccc1NC(=O)Cc1nc(COC(=O)CCC(=O)c2ccccc2)cs1	104*	1	0	-4
COc1ccc(C(CNC(=O)c2oc3c(Cl)cccc3c2C)N2CCCC2)cc1 (stereo not given)	22*	2	-1	0
COc1ccc(C(=O)n2cc(C(=O)c3cc(C)ccc3O)cn2)cc1	2	37*	2	-4
